In PubChem BioAssay AID485364 (National Center for Advancing Translational Sciences (NCATS), 2010) one finds Potency data, which are given here for 99 compounds.

The structures appear in SMILES notation. About 11,000 (3.1%) of roughly 360,000 compounds were called active. Inconclusive results (about 4%) are left out. Calls come from the whole dose curve; as a rule, active = well fitted inhibition curve with a large enough effect; inconclusive = small, poorly fitted or top-dose-only effect; inactive = no such curve, though single readings can be large or run the other way. What follows is part of a selection rich in actives, with near analogues and random picks from the rest. Where a call stands in place of a potency, no number is given.
Potency is the fitted concentration of half-maximal effect.

The test deals with Schistosoma mansoni thioredoxin glutathione reductase (TGR) (UniProt Q962Y6). The test is described as follows: qHTS Assay for the Inhibitors of Schistosoma Mansoni Peroxiredoxins. Note: nearly all actives have a fitted effect of over 60% in size. Particulars: purified TGR, DTNB reduction, TNB absorbance 405 nm; series mostly up to 114 µM. The method in brief:
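First, TGR (20 nM dispensed) and NADPH were mixed with compound. Second, a 15 min room-temperature incubation followed. Third, further NADPH and then DTNB were added to start the reaction. Finally, TNB absorbance was monitored kinetically.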
For orientation: Quantitative high-throughput screening tests each substance at several concentrations.
In the case of `COc1ccccc1-c1nnc(SCC(N)=O)o1`, the Potency entry is “inactive”.

With `Cn1cnnc1Sc1ccc(S(C)(=O)=O)cc1[N+](=O)[O-]`, the Potency is 35.5 µM (active). The entry for `COc1ccc(C(=O)N2CCC(c3nc4ccccc4o3)CC2)cc1` is “inactive”.

On to `COc1cccc(-n2cc(C(=O)NCc3cccc(Cl)c3)c3ccccc3c2=O)c1`, for which the Potency result is “inactive”.

In the case of `COc1ccc(N=C2SC(C(=O)Nc3ccc(F)cc3)CC(=O)N2C)cc1` (centres undefined), the Potency entry was “inactive”. The entry for `CNc1ccc(-c2nc(-c3ccco3)no2)cc1[N+](=O)[O-]` is “inactive”; for `CCC(C)c1ccc(O)c(/C=N/O)c1` (centres undefined) it is “inactive”. Then `CCCCCCC(=O)N(O)C1CC(=O)N(c2ccccc2)C1=O` (centres undefined), with 0.282 µM (active); and `O=C(C1CCN(Cc2ccc(Cl)cc2)CC1)N1CCN(Cc2ccc3c(c2)OCO3)CC1`, with “inactive”. The entry for `COc1ccc(-c2cc(C(=O)N(C)CC(=O)Nc3ccccc3Cl)c3ccccc3n2)cc1OC` is “inactive”. Regarding `COc1cccc(N=C2SC(C(=O)Nc3cccc(Cl)c3)CC(=O)N2C)c1` (centres undefined), the Potency result was “inactive”. The entry for `Cc1cc(NS(=O)(=O)c2ccc3oc(=O)c4ncn(C)c4c3c2)ccc1Br` is “inactive”; for `Cc1cccc(NC(=O)Cn2cc(S(=O)(=O)Cc3ccccc3Cl)c3ccccc32)c1` it is “inactive”; for `O=S(=O)(c1ccc(Cl)cc1)c1nnn2c1nc(NC1CCCC1)c1sccc12` it is “inactive”. The figure for `CCC(=NCc1ccco1)c1c(O)n(Cc2ccccc2)c(=O)[nH]c1=O` is 28.2 µM (active). `O=C(NCCS(=O)(=O)N1CCN(c2ccc(F)cc2)CC1)c1ccccc1Br`: the Potency entry is “inactive”. Take `CC(C)CCN1CCN(C/C=C/c2ccco2)CC1CCO` (centres undefined): the Potency is 25.1 µM (active). Regarding `CCC1(C)CC(=O)c2c(ccc3oc(C(=O)Nc4ccc(C(C)=O)cc4)c(C)c23)O1` (centres undefined), the Potency entry was “inactive”. The entry for `CCOc1ccc(CN2CCN(Cc3c[nH]c4ccccc34)CC2)cc1` is “inactive”. Then `Cc1nc2ccc(S(=O)(=O)N(CC(=O)Nc3ccc(F)cc3)Cc3ccccc3)cc2s1`, with “inactive”; and `Cc1oc(-c2ccccc2)nc1Cn1c(SCc2cccc(C(F)(F)F)c2)nc2cccnc21`, with “inactive”; and `O=C(NN1C(=O)C2C3C=CC(C4CC34)C2C1=O)c1ccc(Cl)cc1` (centres undefined), with “inactive”. The entry for `Cc1ccccc1C(=O)Nc1sc2c(c1C(=O)N1CCC(C)CC1)CCCC2` is “inactive”; for `COc1ccc(S(=O)(=O)NCCSc2nnnn2-c2ccccc2)cc1` it is “inactive”. Consider `Cc1ccc(S(=O)(=O)N2CCN(CC(=O)N/N=C/c3ccc(Br)s3)CC2)cc1`, for which the Potency entry is “inactive”.

`COC(=O)c1cccc(N2C(=O)C3C4C=CC(CC4)C3C2=O)c1` (centres undefined): the Potency result is “inactive”. For `CCOC(=O)C1Cn2c(nc3c(c2=O)C(C)(CC)Cc2ccccc2-3)S1` (centres undefined), the Potency result is “inactive”. `CCC(c1nnnn1C1CCCC1)N(Cc1cccs1)Cc1cc2cccc(C)c2[nH]c1=O` (centres undefined): the Potency result is “inactive”. Turning to `COc1ccc(COCCN2CCN(S(=O)(=O)c3ccccc3)CCC2=O)cc1`, the Potency result was “inactive”. Then `COc1cccc(-n2ccn(CC(=O)NCc3ccc(C)cc3)c(=O)c2=O)c1`, with “inactive”; and `Cc1cccc(-n2ncc(Cl)c(Cl)c2=O)c1`, with 28.2 µM (active); and `CCOc1cc(NC(=O)Nc2ccccc2)c(OCC)cc1NC(=O)CC`, with “inactive”. Then `CC1=Nc2cc(C(=O)NCc3ccc(C)cc3)ccc2Sc2ccc(Cl)cc21`, with “inactive”; and `Cc1cnc(C(=O)OCC(=O)Nc2ccc(Cl)cc2Cl)cn1`, with “inactive”. The figure for `CSc1ccccc1NC(=O)CCS(=O)(=O)c1nc(-c2cccs2)cc(C(F)(F)F)n1` is 12.6 µM (active); for `CCn1cc(C(=O)NCc2ccccc2)c(=O)c2cc(S(=O)(=O)N3CCCCC3)ccc21` it is “inactive”; for `CCOc1ccc(N2C(=O)CC(N(CCc3ccc(OC)c(OC)c3)C(=S)Nc3ccccc3)C2=O)cc1` (centres undefined) it is “inactive”.

As for `COc1ccc(/C=C(\C#N)c2c[nH]c3ccccc23)cc1`, the Potency was 14.1 µM (active). The entry for `COc1cc(OC)cc(C(=O)Nc2ccc3nc(Nc4cccc(C(F)(F)F)c4)cc(C)c3c2)c1` is “inactive”; for `Fc1ccccc1C(c1nnnn1Cc1ccc2c(c1)OCO2)N1CCN(Cc2ccccc2)CC1` (centres undefined) it is “inactive”.

For `Cc1cccc(NC(=O)CSc2nnc(CNC(=O)c3cccc(C)c3)n2-c2ccccc2)c1`, the Potency result was “inactive”. Then `COc1ccccc1CNC(=O)c1ccccc1NC(=O)c1nsc2ccccc12`, with “inactive”. On to `CCCn1nc(C(=O)N2CCCc3ccccc32)c2ccccc2c1=O`, for which the Potency result was “inactive”. The entry for `O=C(NCC(c1cccnc1)N1CCc2ccccc21)c1cccc(C(F)(F)F)c1` (centres undefined) is “inactive”. Then `Cc1c2cnn(CC(=O)NCc3ccccn3)c(=O)c2c(C)n1Cc1ccc(Cl)cc1`, with 44.7 µM (active); and `CCOC(=O)c1oc2ccc(S(=O)(=O)n3nc(-c4ccccc4OC)cc3N)cc2c1C`, with “inactive”; and `Cc1ccc(C2CC(c3cccc(C)c3)n3nc(N)nc3N2)cc1` (centres undefined), with “inactive”. Then `Cc1c(C(=O)Nc2cccc(Cl)c2)oc2ccc(S(=O)(=O)N3CCOCC3)cc12`, with “inactive”; and `COC(=O)C1=C(C)N(c2ccc(Br)cc2)C(=O)/C1=C\c1ccco1`, with 35.5 µM (active); and `CC(=O)Nc1ccc(N2C(=O)CC(Sc3nccc(C)n3)C2=O)cc1` (centres undefined), with “inactive”.

With `CC(C)Cn1c(=O)c2ccccc2n2c(-c3cccc(Cl)c3)nnc12`, the Potency entry is “inactive”. Then `COc1ccc(CN2CCCC(N3CCc4ccccc4C3)C2)c(O)c1` (centres undefined), with “inactive”. The figure for `O=C(NCc1ccco1)C1CCCN(S(=O)(=O)c2cccc3nonc23)C1` (centres undefined) is 22.4 µM (active); for `CCOc1cccc(CNC(=O)c2ccc(N3CCCC3)c(NC(=O)Nc3ccccc3CC)c2)c1` it is “inactive”; for `Cc1cccc(-n2ccnc2SCC(=O)Nc2cc(C(F)(F)F)ccc2Cl)c1` it is “inactive”.

As to `COc1cccc(CNC(=O)Cn2ncn3c(cc4ccccc43)c2=O)c1`, the Potency entry is “inactive”. The figure for `CCCC(O)(CCC)C(=O)NN(C(=O)CCl)c1cccc(C)c1` is 25.1 µM (active). In the case of `CN1CCN(c2oc(-c3ccc(COc4ccc(Cl)cc4)o3)nc2C#N)CC1`, the Potency entry is “inactive”. Then `O=C(NCCCN1CCOCC1)c1ccc2c(c1)N(Cc1cccc(F)c1)C(=O)c1ccccc1S2`, with 22.4 µM (active); and `O=C(CSc1ccccc1)Nc1ccc(C(=O)Nc2cccc(O)c2)cc1`, with “inactive”; and `CCOC(=O)C1CCCN(C(=O)c2cccc(S(=O)(=O)N3CCOCC3)c2)C1` (centres undefined), with “inactive”. Then `COc1cc(Nc2nc(-c3ccc(OC)c(OC)c3)nc3ccccc23)cc(OC)c1`, with “inactive”. Then `COc1ccc(N2C(=O)CC(N3CCC(C(N)=O)CC3)C2=O)cc1` (centres undefined), with 14.1 µM (active).

Regarding `COc1ccc(CCN2C(=O)C3CC=C(C)CC3C2=O)cc1OC` (centres undefined), the Potency result was “inactive”. Take `Cc1cc(Br)ccc1NC(=O)Cn1cnc2sc(C)c(S(=O)(=O)N3CCN(C)CC3)c2c1=O`: the Potency result was “inactive”. Then `COc1ccc(N2C(=O)C3C(C2=O)C(C(=O)c2ccccc2)N2CCCC32)cc1` (centres undefined), with 22.4 µM (active); and `CC(C)(C)c1ccc(C(=O)Nc2ccc3c(c2)CCCN3C(=O)c2cccs2)cc1`, with “inactive”; and `CCC(Sc1nc2n[nH]c(C)c2c(=N)n1-c1ccccc1Cl)C(=O)N(CC)CC` (centres undefined), with “inactive”. As for `O=C(O)C1=C[C@H](c2cccs2)C[C@H](OCCCCO)O1`, the Potency is 39.8 µM (active). Then `COc1ccc(N2C(=O)C3CCCN3C2c2cccs2)cc1` (centres undefined), with “inactive”; and `CCn1c(O)c(N=NC(=O)c2cccc(S(=O)(=O)N3CCCCC3)c2)c2ccccc21`, with “inactive”. The entry for `COc1ccc(NC(=O)CSc2nc3ccccc3n2CC(=O)N2CCCCC2C)cc1` (centres undefined) is “inactive”.

As for `CCn1cc(C(=O)OCC(=O)Nc2cc(C)cc(C)c2)c(=O)c2ccc(C)nc21`, the Potency entry is “inactive”.

In the case of `CCOc1ccc(C2C(=O)N(C3CCCCC3)CC(=O)N2CCC2=CCCCC2)cc1OC` (centres undefined), the Potency entry is “inactive”. The entry for `Cc1cccc(CSc2nc3ccncc3n2CC(=O)N(C)C2CCCCC2)c1` is “inactive”; for `COc1ccccc1NC(=O)CN1C(=O)c2ccccc2Sc2ccc(C(=O)N3CCCC3)cc21` it is “inactive”. As to `OC(COCc1ccco1)CN1CCN(c2ccccc2)CC1` (centres undefined), the Potency entry is “inactive”. Then `C=C(Br)CN1CCN(CC(=C)Br)CC1`, with 10 µM (active); and `Cc1n[nH]c(=O)c2c(NC(=O)CSc3ccccc3F)oc(C)c12`, with “inactive”; and `Cc1ccc(Cl)cc1N1CCN(C(=O)CN2C(=O)COc3ccc(S(=O)(=O)N4CCOCC4)cc32)CC1`, with “inactive”.

As for `COc1ccc(C(=O)NCc2nnc(SCCOc3ccccc3)n2C)cc1`, the Potency entry is “inactive”.

Turning to `O=C(/C=C/c1ccco1)NC(=S)N1CCCCC1`, the Potency was 25.1 µM (active). For the compound `COc1cccc(C(=O)N(Cc2cccc(Cl)c2)Cc2ccco2)c1`, the Potency result was “inactive”.

Turning to `Cc1cccn2c(=O)c3cc(C(=O)NCCN4CCOCC4)c(=N)n(Cc4cccnc4)c3nc12`, the Potency entry was “inactive”. The entry for `COc1ccc(OC)c(-n2nnc(-c3nc(-c4cc(OC)c(OC)c(OC)c4)no3)c2C)c1` is “inactive”; for `O=C(CSc1oc(-c2ccc(F)cc2)nc1S(=O)(=O)c1ccc(Br)cc1)NC1CCCCC1` it is “inactive”. The entry for `COc1ccc(NC(=O)CCNS(=O)(=O)c2ccc3c(c2)CCCC(=O)N3)cc1Cl` is “inactive”; for `Cc1ccc(S(=O)(=O)c2nc(-c3cccs3)oc2N2CCCCC2)cc1` it is “inactive”. The figure for `O=C(O)CN1c2cccc3cccc(c23)S1(=O)=O` is 35.5 µM (active). `O=c1cc(CO)oc(C(Nc2cccc([N+](=O)[O-])c2)c2ccccn2)c1O` (centres undefined): the Potency is 50.1 µM (active). The entry for `Cc1ccc(CN2CCN(Cc3cn(C)nc3-c3ccccc3)CC2CCO)o1` (centres undefined) is “inactive”. Then `CC1CSc2nnc(CCc3ccccc3)n21` (centres undefined), with “inactive”; and `CCN(Cc1ccccc1)Cc1c(O)ccc2c(=O)c(-c3ccc(Cl)cc3Cl)coc12`, with “inactive”; and `O=C(Nc1ccccc1N1CCOCC1)c1ccncc1`, with “inactive”.

Take `Cc1ccc(-c2cc(C(F)(F)F)c(C#N)c(SCC(=O)Nc3ccccc3)n2)cc1`: the Potency entry is “inactive”.

Take `CCOCCCNC(=O)c1c(NC(=O)c2nc(SC)ncc2Cl)sc2c1CCCC2`: the Potency entry is “inactive”. Then `CCCOc1ccc(NC(=O)CC2C(=O)N(C)C(=S)N2Cc2ccc3c(c2)OCO3)cc1` (centres undefined), with “inactive”; and `Cc1ccc(-n2ncc3c(=O)[nH]cnc32)c(C)c1`, with “inactive”. On to `COc1ccc(CCNC(=O)c2nn(C)c3c2CSc2ccccc2-3)cc1OC`, for which the Potency entry is “inactive”.
